Measured values: PubChem BioAssay AID2018 (Sanford-Burnham Center for Chemical Genomics, 2009)
The campaign covered roughly 1,200 compounds. About 600 (50%) were called active. The set was probably picked from earlier hits. Some of the results follow. Potency and affinity values are given separately. Unmarked numbers belong to inactive results. Cut-off read from the data, not from the text of the source: active = inhibition above about 42%; inactive = the rest.

What follows are molecules tested against SUMO-conjugating enzyme UBC9 (Homo sapiens) (UniProt P63279) (assay: SUMOylation inhibitor hit validation, confirmation, SUMOylation inhibitor project, biochemical, AlphaScreen (AID 2018)). Settings: AlphaScreen in vitro SUMOylation assay; at 35 µM; hits give high values.
Sequence of SUMO-conjugating enzyme UBC9 (Homo sapiens) (P63279 whole entry, looked up): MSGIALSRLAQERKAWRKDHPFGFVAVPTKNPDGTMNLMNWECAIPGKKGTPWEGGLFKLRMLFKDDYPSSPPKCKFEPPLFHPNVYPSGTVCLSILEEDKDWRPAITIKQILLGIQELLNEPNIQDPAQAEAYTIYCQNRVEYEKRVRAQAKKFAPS

Question: How did the inhibition turn out when `Brc1ccc(OCCN2CCOCC2)cc1` was run?
Answer: 13.4%

Question: How did the inhibition turn out when `O=[N+]([O-])c1c(NCCCO)cc(Sc2ccc(Cl)cc2)c2nonc12` was run?
Answer: 42.6% (active)

Question: `Cc1c(N2C(=O)c3ccc4c5c(ccc(c35)C2=O)CC4)c(=O)n(-c2ccccc2)n1C` was tested. Which inhibition did it give?
Answer: 93.9% (active)

Question: How did the inhibition turn out when `CN(Cc1ccco1)C(=O)c1cc2c(s1)-c1ccc(Cl)cc1S(=O)(=O)C2` was run?
Answer: 11.3%

Question: How did the inhibition turn out when `CC1(C)CC(=O)C2=C(C1)Nc1[nH]c(=S)[nH]c(=O)c1C2c1ccccc1` (configuration not stated) was run?
Answer: 12.7%

Question: Which inhibition does the source give for `Nc1ccccc1NC1=CC(=O)CC(c2ccco2)C1` (configuration not stated) here?
Answer: 18.4%

Question: Which inhibition does the source give for `O=C(CNc1cccc2ccccc12)N/N=C/c1ccc([N+](=O)[O-])o1` here?
Answer: 37.5%

Question: How did the inhibition turn out when `Cc1cccn2c(=O)c3cc(S(=O)(=O)c4ccc(F)cc4)c(=N)n(Cc4ccco4)c3nc12` was run?
Answer: 7.6%

Question: `O=c1nc2s/c(=C\c3ccco3)c(=O)n2nc1Cc1ccccc1` was tested. Which inhibition did it give?
Answer: 26.6%

Question: Which inhibition does the source give for `CC(C)c1ccc(NC(=S)Nc2cccc3ccccc23)cc1` here?
Answer: 24.3%

Question: `O=C(NC(=S)Nc1cccc2c(O)cccc12)c1cccc(Br)c1` was tested. Which inhibition did it give?
Answer: 52.7% (active)

Question: With `Cc1nnc(Sc2cc(NCCO)c([N+](=O)[O-])c3nonc23)s1` as the molecule, how does the inhibition read?
Answer: 24.5%

Question: How did the inhibition turn out when `COc1ccccc1CCNC(=O)CSc1ccc(-c2ccco2)nn1` was run?
Answer: 19%

Question: For `COc1cc2c(C#N)c(N3CCCCC3)nc(N)c2c(N)n1`, which inhibition is on record?
Answer: 47.6% (active)

Question: How did the inhibition turn out when `CC(C)NC(=S)Nc1cccc2cnccc12` was run?
Answer: -0.7%

Question: `COc1ccc2c(c1)CC/C(=C\Nc1ccc3c(c1)OCO3)C2=O` was tested. Which inhibition did it give?
Answer: 97.5% (active)

Question: With `CCc1ccc(NC(=S)Nc2cccc3cnccc23)cc1` as the molecule, how does the inhibition read?
Answer: 69.6% (active)

Question: With `Oc1ccc(/C=N/Nc2cc(N3CCCC3)nc(N3CCCC3)n2)cc1O` as the molecule, how does the inhibition read?
Answer: 102% (active)

Question: `O=C1/C(=C/c2ccco2)Oc2c1ccc(O)c2CN1CCCCC1` was tested. Which inhibition did it give?
Answer: 9.4%

Question: How did the inhibition turn out when `CN(C(=O)CSc1nnc(NCc2ccccc2)s1)C1CCS(=O)(=O)C1` (configuration not stated) was run?
Answer: 12.1%

Question: For `O=c1cc2c(=O)oc3cc(O)c(O)oc3c2c(O)c1O`, which inhibition is on record?
Answer: 89.8% (active)

Question: With `Cc1c(CC(=O)N2CCN(C(=O)C3COc4ccccc4O3)CC2)c(=O)oc2c(C)c(O)ccc12` (configuration not stated) as the molecule, how does the inhibition read?
Answer: 17.7%

Question: For `C=CCNc1nc(NCc2ccccc2)c(C#N)c2c1CN(C)CC2`, which inhibition is on record?
Answer: 36.6%

Question: `CC1OC(Nc2cccc3ccccc23)C(O)C(O)C1O` (configuration not stated) was tested. Which inhibition did it give?
Answer: 38.7%

Question: For `Cc1ccc(-n2c(-c3cc(-c4ccco4)[nH]n3)n[nH]c2=S)c(Br)c1`, which inhibition is on record?
Answer: 57% (active)

Question: For `COc1ccc2oc(=O)c(C(=O)NCC3CCCO3)cc2c1` (configuration not stated), which inhibition is on record?
Answer: -13.9%

Question: With `O=C(NC(=S)Nc1c(Cl)ccc2nsnc12)c1ccco1` as the molecule, how does the inhibition read?
Answer: 19.5%

Question: Which inhibition does the source give for `Cc1ccc(C)c(S(=O)(=O)Nc2cc(SCC(=O)O)c(O)c3ccccc23)c1` here?
Answer: 51.2% (active)

Question: `CCc1ccc2c(c1)C(NC(C)=O)C(=O)N2CCN1CCOCC1` (configuration not stated) was tested. Which inhibition did it give?
Answer: 96.7% (active)

Question: With `CCOc1ccc(/C=N/NC(=O)c2cc(-c3ccco3)nc3ccccc23)cc1` as the molecule, how does the inhibition read?
Answer: -1.6%

Question: For `Cc1cc(-c2csc(NC(=O)c3ccc(C#N)cc3)n2)c(C)n1Cc1ccco1`, which inhibition is on record?
Answer: 21.4%

Question: For `CCCC(=O)NC(=S)Nc1cccc2c(O)cccc12`, which inhibition is on record?
Answer: 10.1%

Question: For `CCOc1cc(NC(=S)NCc2ccco2)c(OCC)cc1NC(=O)CC`, which inhibition is on record?
Answer: -0.7%

Question: `CN(C)/C=C1\Oc2ccc3ccccc3c2C1=O` was tested. Which inhibition did it give?
Answer: -1.5%

Question: Which inhibition does the source give for `O=c1oc2cc(O)ccc2cc1-c1ccc(F)cc1` here?
Answer: 15.5%

Question: How did the inhibition turn out when `Oc1ccc(NCc2cccc(OCc3ccccc3)c2)cc1` was run?
Answer: 81.1% (active)

Question: Which inhibition does the source give for `Cc1cccc2nc(-c3ccco3)c(Nc3ccc4c(c3)OCO4)n12` here?
Answer: 19.8%

Question: With `COc1ccc(N2C3=C(CC4=C2CCCC4=O)C(=O)CCC3)cc1` as the molecule, how does the inhibition read?
Answer: 19.3%

Question: With `Cn1cc2ccc(N)cc2n1` as the molecule, how does the inhibition read?
Answer: -18.5%

Question: How did the inhibition turn out when `CCc1ccc2c(c1)c1nc(C)sc1n2CC` was run?
Answer: 20.9%

Question: With `CCOc1cc(CNc2ccccc2SC)ccc1O` as the molecule, how does the inhibition read?
Answer: 65.8% (active)

Question: Which inhibition does the source give for `CC1=NN(c2ccc(Br)cc2)C(=O)/C1=C/c1cccs1` here?
Answer: 59.4% (active)

Question: Which inhibition does the source give for `COC12NC(=O)N(C)C1(OC)C(=O)N(C)C(=O)N2C` (configuration not stated) here?
Answer: -6.8%

Question: For `Cc1ccc(NC(=O)C2CCN(C(=O)c3ccco3)CC2)cc1`, which inhibition is on record?
Answer: 0.4%

Question: `N#CCCN(Cc1cccnc1)C(=S)NC1CC2C=CC1C2` (configuration not stated) was tested. Which inhibition did it give?
Answer: -4.1%

Question: Which inhibition does the source give for `Cc1ccc2cc(C(c3nnnn3C(C)(C)C)N3CCCCCC3)c(=O)[nH]c2c1` (configuration not stated) here?
Answer: 0.1%

Question: How did the inhibition turn out when `Cc1c(CC(=O)O)c(=O)oc2c(C)c(OCc3ccccc3Br)ccc12` was run?
Answer: 85.8% (active)

Question: `Cc1[nH]n(-c2ccccc2)c(=O)c1C(c1cccc([N+](=O)[O-])c1)c1c(C)[nH]n(-c2ccccc2)c1=O` was tested. Which inhibition did it give?
Answer: 79.1% (active)

Question: With `COc1ccc2oc(=O)c(/C(C)=N/NC(=O)c3ccncc3)cc2c1` as the molecule, how does the inhibition read?
Answer: 7.3%

Question: Which inhibition does the source give for `Cc1[nH][nH]c(=O)c1C(c1ccc(-c2ccc(F)cc2)o1)c1c(C)[nH][nH]c1=O` here?
Answer: 59.6% (active)

Question: How did the inhibition turn out when `Cc1ccc(C(=O)Nc2ccccc2C(=O)N2CCN(c3ccccc3)CC2)cc1` was run?
Answer: -27.1%

Question: How did the inhibition turn out when `C=CCNC(=O)c1c(N)n(-c2cccc(S(N)(=O)=O)c2)c2nc3ccccc3nc12` was run?
Answer: 2%

Question: For `COc1cc(/C=C2/C(=O)N(c3ccc([N+](=O)[O-])cc3)N=C2N2CCOCC2)ccc1O`, which inhibition is on record?
Answer: 68.6% (active)

Question: `CC(=O)OCCCNc1cc(SCc2ccco2)c2nonc2c1[N+](=O)[O-]` was tested. Which inhibition did it give?
Answer: 40.6%

Question: `CN(C)c1cccc2c(S(=O)(=O)N3CCCC3)cccc12` was tested. Which inhibition did it give?
Answer: -26.8%

Question: For `COc1ccc2nc(/C(C#N)=C\c3ccc(C(=O)O)cc3)[nH]c2c1`, which inhibition is on record?
Answer: 21.7%

Question: With `Cc1cccc(NC(=O)CC2Nc3cccc4cccc(c34)NC2=O)c1` (configuration not stated) as the molecule, how does the inhibition read?
Answer: 28.8%

Question: With `CCN(Cc1cc(=O)n2ccsc2n1)c1cccc2ccccc12` as the molecule, how does the inhibition read?
Answer: 25.6%

Question: How did the inhibition turn out when `CCOC(=O)NC(=O)COC(=O)c1ccc(O)cc1` was run?
Answer: 24.8%

Question: How did the inhibition turn out when `C/C(CCc1ccco1)=N\NC(=O)CNc1cccc2ccccc12` was run?
Answer: 6.1%

Question: `COc1ccc(-c2cc(C(F)(F)F)n3ncc(C(=O)NCc4ccco4)c3n2)cc1` was tested. Which inhibition did it give?
Answer: 32.4%

Question: How did the inhibition turn out when `O=C(NC1(O)C(=O)c2ccccc2C1=O)c1ccc(C(F)(F)F)cc1` was run?
Answer: 101% (active)

Question: For `O=C(O)/C=C/c1cn(-c2ccccc2)nc1-c1cc2ccccc2o1`, which inhibition is on record?
Answer: 10.4%

Question: Which inhibition does the source give for `Cc1ccc2[nH]c3c(c2c1)CN(C(=O)CN1CCCc2ccccc21)CC3` here?
Answer: 41%

Question: For `Cc1ccc(C(=O)N[C@H](C(=O)Nc2cc(Cl)cc(Cl)c2)C(C)C)cc1`, which inhibition is on record?
Answer: -24.1%

Question: Which inhibition does the source give for `COc1ccc(CCn2c(N)c(C(=O)NCc3ccco3)c3nc4ccccc4nc32)cc1OC` here?
Answer: 9.7%

Question: For `Cn1nccc1NC(=O)Nc1cccc(Cl)c1`, which inhibition is on record?
Answer: 10.6%

Question: How did the inhibition turn out when `CC(C)CC(=O)Nc1ccc2oc(-c3cccnc3)nc2c1` was run?
Answer: 16.9%

Question: Which inhibition does the source give for `CN1CCc2cc3c(c4c2[C@H]1[C@H](O)c1ccccc1-4)OCO3` here?
Answer: 74% (active)

Question: With `O=S(=O)(c1ccc2nc(-c3ccco3)c(-c3ccco3)nc2c1)N1CCOCC1` as the molecule, how does the inhibition read?
Answer: 52% (active)

Question: Which inhibition does the source give for `O=C(N/N=C/c1ccc(-c2ccc(Cl)c(C(=O)O)c2)o1)c1cc2c(ccc3ccccc32)o1` here?
Answer: 102% (active)

Question: How did the inhibition turn out when `COc1ccc(CC2S/C(=N/N=C/c3ccccc3O)NC2=O)cc1` (configuration not stated) was run?
Answer: 19%

Question: With `COc1cccc2c1C(=O)c1ccc3ccccc3c1C2=O` as the molecule, how does the inhibition read?
Answer: 75.8% (active)

Question: Which inhibition does the source give for `Cn1nccc1NC(=O)Nc1cccc(Br)c1` here?
Answer: -0.2%

Question: How did the inhibition turn out when `CCOC(=O)N1CCc2c(sc3c2c(=O)n(Cc2ccccc2)c(=O)n3CC(=O)NCCOC)C1` was run?
Answer: 15.2%

Question: For `O=C(O)CSc1cc(C(=O)c2ccccc2O)cn2c(=O)c3c(-c4ccccc4)csc3nc12`, which inhibition is on record?
Answer: 99.2% (active)

Question: With `CCN(CC)S(=O)(=O)c1ccc(C)c(NC(=O)CSc2ncc(C(F)(F)F)cc2Cl)c1` as the molecule, how does the inhibition read?
Answer: 11.7%

Question: How did the inhibition turn out when `O=c1[nH]cc(I)cc1I` was run?
Answer: 8.4%

Question: `COc1ccc(NCc2ccc([N+](=O)[O-])s2)c(OC)c1` was tested. Which inhibition did it give?
Answer: 87% (active)

Question: With `O=C(Cc1cc(=O)[nH][nH]1)N/N=C/c1cccc2ccccc12` as the molecule, how does the inhibition read?
Answer: 47.2% (active)

Question: Which inhibition does the source give for `Nc1cccc2cnccc12` here?
Answer: 45.1% (active)

Question: For `C[n+]1cccc2c(Br)ccc([O-])c21`, which inhibition is on record?
Answer: 102% (active)

Question: For `O=C(N/N=C/c1ccc(N2CCOCC2)cc1)c1ccccc1NS(=O)(=O)c1cccs1`, which inhibition is on record?
Answer: 17.4%

Question: For `O=C(CNc1cccc2ccccc12)c1ccc([N+](=O)[O-])cc1`, which inhibition is on record?
Answer: 26.3%

Question: How did the inhibition turn out when `NCCSc1c(-c2ccccc2)[nH]c2ccccc12` was run?
Answer: 4.2%

Question: For `O=C(O)CSc1cc(C(=O)c2cc(F)ccc2O)cn2c(=O)c3c(-c4ccccc4)csc3nc12`, which inhibition is on record?
Answer: 95.3% (active)

Question: With `COc1ccc(-n2c3nc4ccccc4nc3c3c(=N)oc(C)nc32)cc1` as the molecule, how does the inhibition read?
Answer: 64% (active)

Question: For `Cc1ccc(NC(=O)CN2C(=O)S/C(=C/c3ccc(-c4cc(C(=O)O)ccc4C)o3)C2=O)cc1C`, which inhibition is on record?
Answer: 101% (active)

Question: Which inhibition does the source give for `COCCCn1c(C(=O)N2CC(C)OC(C)C2)cc2c(=O)n3ccccc3nc21` (configuration not stated) here?
Answer: -18.6%

Question: With `O=c1c2ccccc2nc2n1CCC2` as the molecule, how does the inhibition read?
Answer: 97.9% (active)

Question: With `COc1ccccc1/C=C/CN1CCN(c2ccccc2)CC1` as the molecule, how does the inhibition read?
Answer: 29.6%

Question: Which inhibition does the source give for `Oc1ccc(NCc2ccc(OCc3ccccc3)cc2)cc1` here?
Answer: 61.8% (active)

Question: How did the inhibition turn out when `O=C(Nc1ccccc1)Oc1ccc[nH]c1=O` was run?
Answer: 10.3%

Question: `CC(=O)NC1C(=O)N(CCN2CCOCC2)c2ccc(Br)cc21` (configuration not stated) was tested. Which inhibition did it give?
Answer: 99% (active)

Question: `S=c1[nH]nc(-c2cc(-c3ccco3)[nH]n2)n1-c1ccccc1Cl` was tested. Which inhibition did it give?
Answer: 96.5% (active)

Question: Which inhibition does the source give for `N#Cc1c(N)n(CCOC(=O)c2ccc(Cl)cc2)c2nc3ccccc3nc12` here?
Answer: -17.7%

Question: How did the inhibition turn out when `Cc1ccc(O)c(CNc2cccc3cccnc23)c1` was run?
Answer: 49.6% (active)
